Screening results (PubChem)
Sampled rows, rich in hits. Any-hit rate of the full collection: about 1.3%.
PriA SSB inh: inhibitors of Klebsiella pneumoniae PriA binding to SSB C-terminal tail, primary screen, biochemical, AlphaScreen. PriA–SSB C-terminal tail interaction (Klebsiella pneumoniae). AlphaScreen SSBct-PriA binding, biotinylated peptide. inhibition, % at 33 µM. 0.6% of 430,000 active; in the data active = inhibition mostly above about 37%, no sharp cut-off; inactive = mostly below about 20%;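 also: plate controls were negative control peptide for no effect and reference peptide for full effect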
TcdB inh: TcdB glycohydrolase inhibitors, primary screen, biochemical, single point, plate reader | TcdB glycohydrolase enzymatic assay | inhibition, % at 9.99 µM | 0.24% of 350,000 active | AID 652162, 2013; in the data active = inhibition above about 10%
CCHF vOTU inh-1: CCHFV vOTU protease inhibitors, primary screen, biochemical, Pep-AMC substrate, fluorescence. Crimean-Congo hemorrhagic fever virus L polyprotein viral ovarian tumor (vOTU) protease …. inhibition, % at 11.5 µM. 0.55% of 370,000 active; also: 0% = vehicle wells with enzyme and 100% = no enzyme wells
3CLpro inhibitor: SARS-CoV 3CLpro protease inhibitors, primary screen, biochemical, quenched FRET. Replicase polyprotein 1ab (Severe acute respiratory syndrome coronavirus), P0C6X7. recombinant SARS-CoV 3CLpro, quenched FRET peptide cleavage. inhibition, % at 6 µM. 0.14% of 290,000 active. AID 1706, 2009; in the data active = inhibition above about 12%
Vc quorum ag: inducers of Vibrio cholerae quorum light production without autoinducers, primary screen, BH1578 luxS cqsA deficient, single point; V. cholerae BH1578 lux reporter, luminescence, 6 h; activation, % at 18.7 µM; 0.16% of 350,000 active; in the data active = activation mostly above about 9.7%, no sharp cut-off
DUSP3 inh: VHR1 phosphatase inhibitors, primary screen, biochemical, absorbance, uHTS | Dual specificity protein phosphatase 3 (Homo sapiens), P51452 | 0.52% of 290,000 active | inhibition, % at 13.3 µM | recombinant VHR phosphatase, pNPP absorbance; in the data active = inhibition above about 50%
CCHF vOTU inh-2: CCHFV vOTU protease inhibitors, confirmation, biochemical, Pep-AMC substrate, fluorescence; inhibition, % at 11.5 µM; Recombinant CCHFV vOTU; 17% of 1,900 active; shares compounds with CCHF vOTU inh-1; AID 686976, 2013
Active calls of the source: *; i = inactive; · = no result shown. Rule as the data show it, unless noted: active = inhibition above about 30%; inactive = the rest.

SMILES	PriA SSB inh	TcdB inh	CCHF vOTU inh-1	3CLpro inhibitor	Vc quorum ag	DUSP3 inh	CCHF vOTU inh-2
Cn1c(C2CCCN(S(C)(=O)=O)C2)nn(Cc2cccc3ccccc23)c1=O (stereo unspecified)	5	·	·	·	·	·	·
CN(C)[C@@H](CNC(=O)Cc1ccc(-c2ccccc2)cc1)c1cccs1	-6	·	·	·	·	·	·
CC(C)(C)c1ccc(Cn2nnc3c(=O)[nH]c(C4CCCN(C(=O)Cc5cccs5)C4)nc32)cc1 (stereo unspecified)	1	·	31*	5	-4	24	4
COc1ccccc1CN1C(=O)c2cccc3cccc(c23)C1=O	-4	·	5	-5	0	32	·
CCOc1cc(/C=C2\CN(C)C/C(=C\c3ccc(O)c(OCC)c3)C2=O)ccc1O	8	-6	-6	-2	i	10	·
Oc1ccc2ccccc2c1C=NC12CN3CCN(CN(C3)C1)C2	19	·	72*	1	i	23	73*
COC(=O)c1ccc(N=NNc2ccc(C(=O)OC)cc2)cc1	3	·	33*	-2	0	-1	-9
Cc1ccc2nsnc2c1S(=O)(=O)N(CCO)Cc1cc2cc3c(cc2[nH]c1=O)OCCO3	-9	·	44*	-3	i	10	-5
Nc1ccccc1C(=O)N1CCc2ccccc21	-23	2	49*	4	i	13	-4
Cc1noc(-c2ccsc2NC(=O)c2ccc3ncsc3c2)n1	-12	·	·	·	·	·	·
Cc1ccc(S(=O)(=O)Nc2ccccc2C(=O)Nc2ccccc2-c2nc3ccccc3[nH]2)cc1	-18	·	·	·	·	·	·
O=C(COC(=O)c1ccc([N+](=O)[O-])s1)Nc1ncc(C(F)(F)F)cc1Cl	6	·	49*	-2	-1	18	64*
CCc1ccc(OCC(=O)OCC(=O)NC2CCCC(C)C2C)cc1 (stereo unspecified)	-13	2	10	·	i	·	·
CCOc1ccc(CCN2C(=O)C(=O)N([C@@H](CC(C)C)CN3CCC[C@H]3CN3C(=O)C(=O)NC[C@@H]3CC(C)C)C[C@@H]2Cc2ccc(O)cc2)cc1	·	3	22	·	·	·	·
COc1cccc(/C=N/Nc2ccnc(=O)[nH]2)c1O	·	-11	31*	1	1	10	-9
COc1cc2c(cc1O)[C@@H]1Cc3ccc(OC)c(O)c3CN1CC2	-3	-24	105*	·	i	·	93*
O=c1c2ccccc2c(CNS(=O)(=O)Cc2ccc(F)cc2)nn1CCN1CCCC1	1	·	·	·	·	·	·
O=C(Nc1sc2c(c1C(=O)O)CCCCC2)c1ccccc1	-11	8	10	4	-2	-12	·
CC(C)(C)C(=O)[C@@H]1[C@@H]2C(=O)N(Cc3ccccc3)C(=O)[C@@H]2[C@H]2c3ccccc3C=CN12	·	·	·	4	·	29	·
CC(=NNC(=O)c1ccccc1Cl)c1ccccn1	9	·	·	·	·	·	·
O=C1c2ccccc2C(=O)C12OC2c1cccc2ccccc12 (stereo unspecified)	14	-2	87*	-1	0	18	48*
CCc1cc(C(=O)O)c(NC(=O)/C=C/c2ccc(OC)c(OC)c2)s1	-6	-9	33*	6	i	13	9
Cc1cc(/C=C(\C#N)C(=O)O)c(C)n1CCC(C)C	-1	-1	30*	0	0	34	4
CCCCCCCCN1CCS(=O)(=O)N(Cc2ccc(C)cc2)C(C(=O)OC)C1 (stereo unspecified)	·	·	30*	·	·	·	18
Cc1cnc(C(=O)OCC(=O)Nc2ccc(Cl)cc2)cn1	1	1	10	-2	i	16	·
SMILES	PriA SSB inh	TcdB inh	CCHF vOTU inh-1	3CLpro inhibitor	Vc quorum ag	DUSP3 inh	CCHF vOTU inh-2
Cc1ccsc1/C=N\Nc1cn[nH]c(=O)c1Cl	·	1	30*	3	0	-5	3
COC(=O)N1CCC(CNC(=O)c2ccc(OC)c(F)c2)CC1	-16	·	·	·	·	·	·
O=C(NC1=C(NC2CCS(=O)(=O)C2)C(=O)c2ccccc2C1=O)c1ccccc1 (stereo unspecified)	0	0	71*	3	i	8	69*
Oc1ccc(NCc2cccc(OCc3ccc(F)cc3)c2)cc1	-1	1	89*	-3	i	5	16
Oc1ccc(NCc2cccc(OCc3ccccc3)c2)cc1	17	1	73*	2	0	17	-15
Cc1ccc(/C=N/n2c(-c3cccnc3)n[nH]c2=S)s1	·	·	34*	7	0	8	-1
COc1ccc(C(C)C)cc1S(=O)(=O)Nc1cc(C)cc(C)c1	-2	·	·	·	·	·	·
COc1cc(/C=N\Nc2nncn2N)ccc1OC(C)=O	·	0	90*	0	1	13	-22
O=C(Nc1ccccc1C(=O)O)c1cccc(NC(=O)c2ccc(Br)o2)c1	3	·	30*	6	·	5	2
Cc1nc(C)c(C(=O)N(c2ccc(F)cc2)C(C(=O)NCC2CCCO2)c2ccccc2)s1 (stereo unspecified)	-10	1	4	-2	0	1	·
C[n+]1c(-c2ccccc2)c2cc(N)ccc2c2ccc(N)cc21	69	2	105*	-7	0	29	77*
O=C(COC(=O)c1ncc(Cl)c(Cl)c1Cl)NC1CCCCCC1	5	-2	41*	·	i	·	8
CS(=O)(=O)c1ccc(CCC(=O)Nc2ccc3c(c2)CCC(=O)N3)cc1	33	·	·	·	·	·	·
COC(=O)Nc1ccc(S(=O)(=O)N2CCC(C(=O)N(C)C3CCCCC3)CC2)cc1	-11	-1	31*	-5	0	9	-19
O=C(NCC[C@H](O)c1ccsc1)c1ccc2c(c1)OCO2	-7	·	·	·	·	·	·
COc1ccccc1NC(=O)CCC(=O)O	2	·	5	-1	-1	2	·
COc1cc(O)c(NC(C)=O)c2nonc12	-9	-16	40*	-3	2	-1	-20
Cc1cc[n+](-c2[nH]c(=O)sc2C=NN=C([O-])c2ccccc2)cc1	-7	·	·	·	·	·	·
Cc1nc(-n2cccc2)sc1C(=O)N1CC(S(=O)(=O)Cc2ccco2)C1	8	·	·	·	·	·	·
COC1=CC(=O)c2nc(Cl)ccc2C1=O	·	0	113*	·	·	·	100*
NC(=O)C1CCN(C2=C(NS(=O)(=O)c3ccc(Br)cc3)C(=O)c3ccccc3C2=O)CC1	26	-1	39*	6	0	-24	-2
O=c1c2oc3ccccc3c2nc(SCc2nc(-c3ccc(Cl)cc3)no2)n1C1CCCC1	-20	·	·	·	·	·	·
